Compounds with a hit are over-represented: about 7.3% of the library has one in this group of screens.
SNCA expr inhib: SNCA gene expression inhibition; HEK-293 SNCA-luciferase knock-in, luminescence, 24 h; Potency, µM (top dose mostly 57.2 µM), actives largely listed as inhibitors; 140,000 compounds, 0.17% hits; also: nearly all actives have a fitted effect of over 45% in size
NIH3T3 tox: kills NIH 3T3 cells. NIH 3T3 viability, CellTiter-Glo ATP luminescence, 48-72 h. Potency, µM (series often up to 96.7 µM), actives largely listed as inhibitors. 94,000 compounds, 4.3% hits; also: nearly all actives have a fitted effect of over 55% in size
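Cytotoxicity was measured by CellTiter-Glo ATP luminescence after 48 or 72 h compound exposure at 37 °C. Mouse NIH 3T3 fibroblasts were seeded at 400 cells/well and dosed by 23 nL pin transfer.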
HEK293 viab: reduces viability of HEK-293 SNCA reporter cells; 150,000 compounds, 0.12% hits; Potency, µM (top dose mostly 57.1 µM), hits mostly cytotoxic; HEK-293-SNCA-luc viability, GF-AFC fluorescence, 24 h; also: nearly all actives have a fitted effect of over 30% in size
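Cytotoxicity counterscreen: after 24 h compound treatment of genome-edited SNCA-luciferase HEK-293 cells, live-cell protease substrate GF-AFC read by fluorescence after 30 min; activity scaled between DMSO (0%) and medium-only (-100%), curves Hill-fitted.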
IP6K1 inh: IP6K1 kinase inhibition | Q92551 | IP6K1 kinase, ADP-Glo luminescence, 2 h; active compounds read low | activity change, % (series mostly up to about 58 µM) | 140,000 compounds, 0.81% hits | AID 1645851; in the data active = activity change below about -25%
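ADP-Glo luminescence measures ADP made by human IP6K1 during a 2 h RT reaction with ATP/IP6 (mix at 1.3 mM/130 uM); top library doses 57.5 and 19.1 uM final.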
FLuc inh-1: blocks purified firefly luciferase enzyme activity. P08659. purified P. pyralis luciferase, luminescence, biochemical. Potency, µM (top dose mostly 115 µM), actives largely listed as inhibitors. 76,000 compounds, 2.5% hits. AID 1347043; also: nearly all actives have a fitted effect of over 65% in size
Target sequence (P08659 whole entry, looked up): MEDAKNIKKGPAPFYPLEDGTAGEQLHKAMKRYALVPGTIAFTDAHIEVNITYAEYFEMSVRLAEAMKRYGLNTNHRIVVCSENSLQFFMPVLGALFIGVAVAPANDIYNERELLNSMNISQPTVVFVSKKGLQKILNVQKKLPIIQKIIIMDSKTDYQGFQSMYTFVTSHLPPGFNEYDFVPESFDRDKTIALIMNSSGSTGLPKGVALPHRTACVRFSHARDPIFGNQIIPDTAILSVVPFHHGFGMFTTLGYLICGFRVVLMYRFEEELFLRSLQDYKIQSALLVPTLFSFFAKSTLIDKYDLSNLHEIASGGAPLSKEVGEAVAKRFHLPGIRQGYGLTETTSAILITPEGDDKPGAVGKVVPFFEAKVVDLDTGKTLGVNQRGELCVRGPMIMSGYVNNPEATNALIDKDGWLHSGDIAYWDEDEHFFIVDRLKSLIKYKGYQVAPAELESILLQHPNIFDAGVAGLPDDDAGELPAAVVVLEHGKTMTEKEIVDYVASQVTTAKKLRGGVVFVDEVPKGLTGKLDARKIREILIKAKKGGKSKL
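Luminescence read by CCD imaging after purified firefly luciferase (10nM final) was added to substrate buffer holding 10uM D-luciferin and 10uM ATP, pH 7.5, pre-dosed with compound.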
HEK293 tox: HEK 293 cell cytotoxicity; HEK 293 viability, ATP luminescence (CellTiter-Glo), 48-72 h; Potency, µM (titrated, usually from 115 µM), hits mostly inhibitors; 94,000 compounds, 6.6% hits; also: nearly all actives have a fitted effect of over 60% in size
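CellTiter-Glo luminescence (cellular ATP) was read after 48 or 72 hr of compound exposure at 37 degree Celsius. Cells were HEK 293 plated at 250 cells/well.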
FLuc SDR -ATP: stabilizes firefly luciferase without ATP | shares compounds with FLuc inh-1 | Purified FLuc-C-HiBiT, Nano-Glo HiBiT luminescence, no ATP | Potency, µM (doses to about 32.7 µM), usual class: activators | 1,300 compounds, 7.8% hits | AID 1963318; also: nearly all actives have a fitted effect of over 55% in size
FLuc SDR ATP: firefly luciferase binding stabilization, ATP added; shares compounds with FLuc inh-1; purified FLuc-C-HiBiT + ATP, HiBiT complementation luminescence; Potency, µM (series often up to 32.7 µM), usual class: activators; 1,300 compounds, 8.7% hits; AID 1963319;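 also: signal reports ligand binding via conformational change of the enzyme rather than luciferase catalysis; nearly all actives have a fitted effect of over 55% in size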
FLuc inh-2: inhibitors of firefly luciferase enzymatic activity; purified FLuc-C-HiBiT enzyme, luciferin luminescence; 1,300 compounds, 42% hits; Potency, µM (series often up to 32.7 µM), most hits filed as inhibitors; AID 1963320; shares compounds with FLuc inh-1; also: nearly all actives have a fitted effect of over 70% in size
Each line names hits and unclear results; the compound was inactive in the other large screens (follow-up assays come after a bar, where shown). Unless noted, calls follow the shape of the dose curve; as a rule, active = well fitted curve in the direction sought with a large enough effect; inconclusive = small, poorly fitted or top-dose-only effect, or another doubt; inactive = no such curve, though single readings can be large; an effect the other way counts as inactive or inconclusive.

CCCCC1CN(c2ccc(Cl)cc2)C(=O)CN1C(=O)CNC(=O)OC (centres undefined)	none
Cc1noc(C)c1CCC(=O)N1C[C@@H](C)[C@@](C)(O)C1	none
COc1ccc(NC(=O)Nc2ccc(C)n(CC(=O)N3CCCCCC3)c2=O)cc1	FLuc inh-1 8.91µM | FLuc SDR -ATP inconclusive | FLuc SDR ATP inconclusive | FLuc inh-2 9.89µM
CCCn1c(C)cnc1CC1CCN(C(=O)C2(c3ccc(OC)cc3)CC2)C1 (centres undefined)	FLuc inh-1 6.3µM, HEK293 tox 28µM | FLuc SDR -ATP inactive | FLuc SDR ATP inactive | FLuc inh-2 inactive
O=C(Nc1c(C(=O)O)oc2ccccc12)c1ccc(C(F)(F)F)cc1	none (no result: NIH3T3 tox, FLuc inh-1, HEK293 tox) | FLuc SDR -ATP inactive | FLuc SDR ATP inactive | FLuc inh-2 9.9µM
COc1ccc(NC(=O)c2c(NCc3cccc(OC)c3)sc3c2CCCC3)cc1	SNCA expr inhib inconclusive (no result: NIH3T3 tox, FLuc inh-1, HEK293 tox)
Cc1ccc(C2=CC(c3ccccc3F)n3c(nc4ccccc43)N2)cc1C (centres undefined)	SNCA expr inhib inconclusive (no result: NIH3T3 tox, FLuc inh-1, HEK293 tox) | FLuc SDR -ATP inconclusive | FLuc SDR ATP inconclusive | FLuc inh-2 3.1µM
COc1ccc(C(=O)N2CCC3(CC2)CNC(=O)c2ccccc2O3)cc1	none
O=C1CC(c2ccccc2)N(C(=O)CNC(=O)Nc2ccc3c(c2)OCCO3)CCCCCN1 (centres undefined)	HEK293 viab inconclusive, FLuc inh-1 10µM | FLuc SDR -ATP inactive | FLuc SDR ATP inactive | FLuc inh-2 inconclusive
COCCN1CC2(CCCN(C(=O)CCc3cccc(F)c3)C2)CCC1=O (centres undefined)	none
COc1ccc(CN2Cc3[nH]cnc3C[C@H]2c2nc(-c3ccccc3)no2)cc1	NIH3T3 tox inconclusive, FLuc inh-1 inconclusive, HEK293 tox inconclusive
Cn1ncc2c(C(=O)N3CCC(c4ccccc4)CC3)cc(-c3ccccc3F)nc21	NIH3T3 tox inconclusive, HEK293 tox inconclusive (no result: SNCA expr inhib, HEK293 viab, FLuc inh-1)
COc1ccc(OC)c(S(=O)(=O)N2CCn3c(nn(CC4CC4)c3=O)C2)c1	none
COC(=O)c1ccc2c(c1)nc1n2[C@@H](CNC(=O)c2ccc(F)cc2)COC1	none
COC[C@@H]1CN(S(=O)(=O)c2cc(F)cc(F)c2)C[C@H]1C(N)=O	none
O=C1NC2(CCN(CC3CCCCC3)C2)OCc2ccccc21 (centres undefined)	FLuc inh-1 inconclusive
Cc1cc(NS(=O)(=O)c2ccc3c(c2)CN(C(=O)CCC(C)C)CC3)no1	NIH3T3 tox inconclusive
COc1ccc(Nc2cc3c(nc2OC)nc(CCc2ccccc2)n3C)cn1	NIH3T3 tox inconclusive, FLuc inh-1 6.3µM, HEK293 tox inconclusive | FLuc SDR -ATP inactive | FLuc SDR ATP inactive | FLuc inh-2 inconclusive
O=C([C@@H]1C[C@H](Oc2cccnc2)CN1C(=O)COc1ccc(F)cc1)N1CCCC1	none
Cn1nc(C(=O)N2CCn3nc(Cc4ccccc4)cc3C2)ccc1=O	none
O=C1Nc2ccc(C(=O)c3ccco3)cc2/C1=C/c1cc(Cl)c(O)c(Cl)c1	none (no result: SNCA expr inhib, NIH3T3 tox, HEK293 viab, IP6K1 inh, FLuc inh-1, HEK293 tox) | FLuc SDR -ATP inactive | FLuc SDR ATP inactive | FLuc inh-2 11µM
